This passage reports growth results from PubChem BioAssay (NCI).

The panel holds about 83,000 compounds, 20% with a hit somewhere; the sample as a whole holds those more often.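 Plates (96-well) were seeded with cells, treated with compound at one concentration, and incubated for 48 hours before percent growth was determined.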 Values without a mark were called inactive. Active and inactive are the calls of the source. The calls were made as follows: active = growth percent below 10; inactive = the rest.

Among the test systems are HCT-15 colon; HT29 colon; SNB-19 CNS; U251 CNS; PC-3 prostate; SK-MEL-5 melanoma; UACC-62 melanoma; LOX IMVI melanoma; SK-MEL-28 melanoma; SK-MEL-2 melanoma; EKVX NSCLC; SN12C renal; UO-31 renal; TK-10 renal; ACHN renal; CAKI-1 renal; CCRF-CEM leukemia; MOLT-4 leukemia; A498 renal.
What all share (experiment): NCI-60 one-dose screen, 48 h (100 = growth as untreated, 0 = no growth, -100 = all killed)
Conditions in all cases: 10 µM unless noted

With `COc1cc(/C=N/NC(=O)c2cnn3c2NC(c2ccccc2)C3)ccc1OCc1ccccc1` (stereo not drawn), the growth was 2.36% (active) in the assay on HCT-15 colon; -35.6% (active) with HT29 colon; 19.3% with SNB-19 CNS; 4.86% (active) in the assay on U251 CNS; -31% (active) with PC-3 prostate; 5.94% (active) with SK-MEL-5 melanoma. Further, the growth with UACC-62 melanoma is -33.7% (active); in the assay with LOX IMVI melanoma it was 22%; in the assay on SK-MEL-28 melanoma it was 24.1%; in the assay with SK-MEL-2 melanoma, 6.28% (active); with EKVX NSCLC, 32.1%; in the assay on SN12C renal, 29.2%. In addition, the growth was 32.6% with UO-31 renal; -0.854% (active) in the assay with TK-10 renal; 10.7% with ACHN renal; 0.476% (active) in the assay on CAKI-1 renal; 17.1% in the assay on CCRF-CEM leukemia; 14.7% in the assay on MOLT-4 leukemia.

Turning to `Brc1ccc(Nc2csc(-c3ccccn3)n2)cc1`, the growth was 67.4% in the assay with HCT-15 colon; 81.4% in the assay with HT29 colon; 96% in the assay with SNB-19 CNS; 101% in the assay on U251 CNS; 85.3% with PC-3 prostate; 95.4% in the assay with SK-MEL-5 melanoma. The growth was 67.1% with UACC-62 melanoma; 72.1% in the assay on LOX IMVI melanoma; 109% in the assay with SK-MEL-28 melanoma; 96.4% in the assay with SK-MEL-2 melanoma; 85.4% in the assay with EKVX NSCLC; 91.6% in the assay on SN12C renal. The growth with UO-31 renal was 52.2%; with TK-10 renal, 119%; with ACHN renal it was 82.4%; in the assay on CAKI-1 renal, 63.6%; in the assay with CCRF-CEM leukemia it was 97.2%; with MOLT-4 leukemia, 96.6%.

As to `COc1ccc(C(=O)c2nc3ccccc3n2CC(=O)c2ccc(F)cc2)cc1`, the growth with HCT-15 colon is 56%; with HT29 colon it was 55%; in the assay on SNB-19 CNS, 95.6%; in the assay on U251 CNS, 90.5%; with PC-3 prostate, 83.2%; in the assay with SK-MEL-5 melanoma it was 88%. Further, the growth in the assay with UACC-62 melanoma is 65.3%; in the assay with LOX IMVI melanoma, 94.5%; in the assay with SK-MEL-28 melanoma, 80.2%; with SK-MEL-2 melanoma, 72.4%; in the assay with EKVX NSCLC, 190%; in the assay with SN12C renal it was 92.7%. Moreover, the growth with UO-31 renal is 88.3%; with TK-10 renal, 84.2%; in the assay with ACHN renal, 105%; in the assay with CAKI-1 renal, 115%; in the assay with A498 renal, 116%; with CCRF-CEM leukemia, 79.6%. Further, in the assay with MOLT-4 leukemia, the growth was 74.8%.

Consider `CCCC/C=N/NC(=S)NCc1ccccc1`, for which the growth with HCT-15 colon was 95.8%; with HT29 colon it was 101%; with SNB-19 CNS it was 95.9%; in the assay on U251 CNS, 97.1%; in the assay with PC-3 prostate, 86.1%; in the assay with SK-MEL-5 melanoma it was 97.1%. Besides, the growth is 93.8% with UACC-62 melanoma; 97.3% in the assay with LOX IMVI melanoma; 98.2% in the assay with SK-MEL-28 melanoma; 106% with SK-MEL-2 melanoma; 101% in the assay on EKVX NSCLC; 96.1% in the assay on SN12C renal. For the same compound, the growth was 93.3% with UO-31 renal; 103% with TK-10 renal; 99.4% in the assay on ACHN renal; 100% in the assay with CAKI-1 renal; 99.1% in the assay on CCRF-CEM leukemia; 95% with MOLT-4 leukemia.

Turning to `O=C(/C=C/c1ccc(F)cc1)c1ccc(NC(=O)N2CCN(c3cc4c(cc3F)c(=O)c(C(=O)O)cn4C3CC3)CC2)cc1`, the growth was 101% in the assay with HCT-15 colon; 98% in the assay on HT29 colon; 88.1% in the assay with SNB-19 CNS; 98.9% in the assay with U251 CNS; 96.6% in the assay on PC-3 prostate; 96.8% with SK-MEL-5 melanoma. Besides, the growth is 78.2% in the assay with UACC-62 melanoma; 83.7% in the assay with LOX IMVI melanoma; 90.6% in the assay with SK-MEL-28 melanoma; 105% in the assay on SK-MEL-2 melanoma; 94.5% with EKVX NSCLC; 92.6% in the assay with SN12C renal. In addition, the growth is 77.9% with UO-31 renal; 92.5% with TK-10 renal; 106% with ACHN renal; 95.2% in the assay with CAKI-1 renal; 90.9% with CCRF-CEM leukemia; 99.5% in the assay on MOLT-4 leukemia.

Take `Cc1ccc(-c2nc3ccccn3c2/C=C2/C(=O)Nc3cc(Cl)ccc32)cc1`: the growth with HCT-15 colon is 53.3%; in the assay on HT29 colon, 66.5%; in the assay on SNB-19 CNS, 87.5%; in the assay on U251 CNS, 96.4%; in the assay on PC-3 prostate, 70.1%; in the assay with SK-MEL-5 melanoma, 71.9%. In addition, the growth is 74.1% in the assay on UACC-62 melanoma; 53.8% in the assay on LOX IMVI melanoma; 91.8% in the assay on SK-MEL-28 melanoma; 87.7% with SK-MEL-2 melanoma; 91.9% in the assay with EKVX NSCLC; 77.5% in the assay on SN12C renal. In addition, the growth is 62.5% in the assay on UO-31 renal; 120% with TK-10 renal; 92.3% with ACHN renal; 62.6% in the assay with CAKI-1 renal; 98.2% with A498 renal; 56.2% with CCRF-CEM leukemia. Besides, in the assay on MOLT-4 leukemia, the growth was 53.4%.

Take `COc1cc(C(=O)Nc2cc3c(cc2Oc2cc(C)cc(C)c2)C(=O)N(C)[C@@H](CC(=O)N(C)O)C(=O)N3)c(Br)c(OC)c1OC`: the growth in the assay with HCT-15 colon was -16.2% (active); in the assay with HT29 colon it was -14.5% (active); in the assay on SNB-19 CNS, -21.9% (active); in the assay on U251 CNS, -0.595% (active); in the assay on PC-3 prostate it was -14.5% (active); in the assay on SK-MEL-5 melanoma it was -71.7% (active). The growth was -69% (active) in the assay with UACC-62 melanoma; -41.5% (active) in the assay on LOX IMVI melanoma; -49.1% (active) in the assay with SK-MEL-28 melanoma; -55.3% (active) with SK-MEL-2 melanoma; -18.8% (active) in the assay on EKVX NSCLC; -27.7% (active) with SN12C renal. Further, the growth was -32.4% (active) with UO-31 renal; -12.2% (active) in the assay with TK-10 renal; -30% (active) in the assay with ACHN renal; -5.8% (active) with CAKI-1 renal; 2.91% (active) in the assay with CCRF-CEM leukemia.

In the case of `O=C(Nc1cccc(C2=NCCN2)c1)c1ccc(-c2ccc(C(=O)Nc3cccc(C4=NCCN4)c3)cc2)cc1`, the growth in the assay with HCT-15 colon is 82.6%; with HT29 colon it was 84.5%; with SNB-19 CNS, 87%; with U251 CNS it was 86.3%; with PC-3 prostate, 97.7%; in the assay with SK-MEL-5 melanoma, 36.9%. Further, the growth is 68.1% with UACC-62 melanoma; 97.9% with LOX IMVI melanoma; 46.3% in the assay on SK-MEL-28 melanoma; 105% in the assay with SK-MEL-2 melanoma; 95.8% in the assay on EKVX NSCLC; 99.1% with UO-31 renal. Besides, the growth is 138% in the assay on TK-10 renal; 98.4% with ACHN renal; 107% in the assay with CAKI-1 renal; 89.1% in the assay on CCRF-CEM leukemia; 80.9% in the assay with MOLT-4 leukemia.

As for `COc1cc2nc(-c3ccc(C(F)(F)F)cc3)cc(OCCCN3CCCC3)c2cc1OC`, the growth in the assay on HCT-15 colon is 13.1%; in the assay with HT29 colon, 20.9%; in the assay on SNB-19 CNS, 67.5%; in the assay with U251 CNS it was 50.6%; in the assay with PC-3 prostate it was 41.7%; with SK-MEL-5 melanoma it was -18.2% (active). Moreover, the growth in the assay on UACC-62 melanoma is -25% (active); with LOX IMVI melanoma it was -53.1% (active); in the assay on SK-MEL-28 melanoma it was 71.9%; in the assay with SK-MEL-2 melanoma, 49.3%; in the assay with EKVX NSCLC it was 65%; in the assay with SN12C renal, 44.5%. For the same compound, the growth was 31.5% with UO-31 renal; 100% with TK-10 renal; 39.1% in the assay on ACHN renal; -7.36% (active) in the assay with CAKI-1 renal; 38.5% in the assay on CCRF-CEM leukemia; 46.2% in the assay with MOLT-4 leukemia.

`Nc1c(C(=O)Nc2cccc3cnccc23)sc2nc3c(cc12)CN(Cc1ccccc1)CC3`: the growth in the assay with HCT-15 colon was 107%; with HT29 colon, 108%; in the assay with SNB-19 CNS, 99.6%; with U251 CNS it was 108%; in the assay with PC-3 prostate, 91.3%; in the assay on SK-MEL-5 melanoma, 98.8%. Further, the growth in the assay on UACC-62 melanoma is 96.4%; in the assay with LOX IMVI melanoma it was 103%; in the assay with SK-MEL-28 melanoma, 111%; in the assay with SK-MEL-2 melanoma, 116%; in the assay on EKVX NSCLC, 101%; in the assay with SN12C renal, 97.5%. The growth was 75.5% with UO-31 renal; 140% in the assay on TK-10 renal; 99.9% in the assay with ACHN renal; 90.1% with CAKI-1 renal; 109% in the assay on CCRF-CEM leukemia; 107% with MOLT-4 leukemia.

Regarding `CCOC(=O)c1cc(C(=O)c2cc(OC)cc(OC)c2)n2ccc3ccccc3c12`, the growth in the assay on HCT-15 colon is 100%; in the assay with HT29 colon it was 101%; in the assay on SNB-19 CNS, 55.2%; with U251 CNS it was 81.8%; in the assay on PC-3 prostate, 99.4%; with SK-MEL-5 melanoma it was 100%. Further, the growth with UACC-62 melanoma was 91.1%; in the assay with LOX IMVI melanoma it was 88.9%; with SK-MEL-28 melanoma it was 107%; in the assay with SK-MEL-2 melanoma it was 102%; in the assay on EKVX NSCLC, 94.8%; in the assay on SN12C renal, 81.2%. For the same compound, the growth in the assay on UO-31 renal is 95.3%; in the assay on TK-10 renal it was 99.8%; in the assay with ACHN renal, 84.2%; in the assay on CAKI-1 renal, 84.5%; in the assay with A498 renal, 89.3%; in the assay on CCRF-CEM leukemia it was 102%. In addition, the growth in the assay with MOLT-4 leukemia is 104%.

With `CCOC(=O)c1nc2c3ccccc3ccn2c1C(=O)OCC`, the growth in the assay on HCT-15 colon was 99.7%; in the assay on HT29 colon, 105%; in the assay with SNB-19 CNS, 89.2%; with U251 CNS, 105%; in the assay on PC-3 prostate, 110%; with SK-MEL-5 melanoma it was 98.2%. Moreover, the growth in the assay with UACC-62 melanoma is 87.5%; in the assay with LOX IMVI melanoma, 98.6%; in the assay with SK-MEL-28 melanoma it was 113%; in the assay with SK-MEL-2 melanoma, 112%; in the assay with EKVX NSCLC it was 76.9%; in the assay with SN12C renal, 95.4%. The growth in the assay with UO-31 renal is 96.4%; in the assay with TK-10 renal, 102%; in the assay on ACHN renal, 99.5%; in the assay with CAKI-1 renal it was 94.8%; in the assay with A498 renal it was 109%; in the assay on CCRF-CEM leukemia, 96.1%. The growth with MOLT-4 leukemia is 95.4%.
